Data from article PMC7862700, “An all-to-all approach to the identification of sequence-specific readers for epigenetic DNA modifications on cytosine”.

What was measured:
Assay in all cases: DAPPL (digital affinity profiling via proximity ligation, sequencing); 10 mM Tris-HCl pH 7.5, 50 mM NaCl, 1 mM DTT, 4% glycerol, room temperature, 30 min; GST-TFs on glutathione beads, 16-mer random dsDNA library, 0.1% formaldehyde crosslink after washing; high values mean tight binding
FLI1 = molecular target: T1, FLI1 (Homo sapiens, UniProt Q01543 1-452); settings: protein: recombinant; tags: N-terminal GST; dsDNA, one strand shown
T1 sequence: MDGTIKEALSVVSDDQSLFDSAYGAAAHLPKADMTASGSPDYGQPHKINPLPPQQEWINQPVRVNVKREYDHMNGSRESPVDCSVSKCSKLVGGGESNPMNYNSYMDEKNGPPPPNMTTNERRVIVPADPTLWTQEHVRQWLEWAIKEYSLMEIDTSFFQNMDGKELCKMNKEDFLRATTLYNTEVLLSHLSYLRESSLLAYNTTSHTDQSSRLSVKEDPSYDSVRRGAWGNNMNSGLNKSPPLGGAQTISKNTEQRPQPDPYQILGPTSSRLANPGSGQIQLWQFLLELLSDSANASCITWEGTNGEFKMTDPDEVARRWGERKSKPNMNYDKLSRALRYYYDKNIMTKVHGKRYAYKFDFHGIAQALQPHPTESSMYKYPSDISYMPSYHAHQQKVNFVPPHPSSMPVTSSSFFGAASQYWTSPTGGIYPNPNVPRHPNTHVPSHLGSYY
Outline: (§1)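 Binding signal is given per hexamer as its read frequency for a factor divided by its frequency in the tag-only sample. GST-fused human transcription factors were expressed in yeast, captured on glutathione beads, barcoded with DNA and pooled with that sample, then incubated with 200 nmole of a 16-mer random double-stranded DNA library in Tris/NaCl/DTT/glycerol buffer for 30 min at room temperature. The pools were then washed, crosslinked, proximity-ligated, amplified by PCR and sequenced on an Illumina NextSeq500.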

ELK1 = molecular target: T2, ELK1 (Homo sapiens, UniProt P19419 1-428); settings: protein: recombinant; tags: N-terminal GST; dsDNA, one strand shown
T2 sequence: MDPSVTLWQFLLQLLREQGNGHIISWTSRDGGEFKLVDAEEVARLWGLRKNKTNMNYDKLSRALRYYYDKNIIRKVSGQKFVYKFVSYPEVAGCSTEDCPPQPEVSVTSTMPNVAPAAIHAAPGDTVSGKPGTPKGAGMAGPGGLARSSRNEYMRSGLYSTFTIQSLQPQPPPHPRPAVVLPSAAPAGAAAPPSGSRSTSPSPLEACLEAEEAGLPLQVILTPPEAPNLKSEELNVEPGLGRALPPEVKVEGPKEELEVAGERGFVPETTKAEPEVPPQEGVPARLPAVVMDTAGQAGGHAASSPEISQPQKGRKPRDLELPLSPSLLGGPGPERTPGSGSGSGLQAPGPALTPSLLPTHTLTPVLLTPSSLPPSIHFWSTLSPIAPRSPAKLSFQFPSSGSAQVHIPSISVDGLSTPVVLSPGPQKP
Outline: as §1

GABPA = molecular target: T3, GABPA (Homo sapiens, UniProt Q06546 1-454); settings: protein: recombinant; tags: N-terminal GST; dsDNA, one strand shown
T3 sequence: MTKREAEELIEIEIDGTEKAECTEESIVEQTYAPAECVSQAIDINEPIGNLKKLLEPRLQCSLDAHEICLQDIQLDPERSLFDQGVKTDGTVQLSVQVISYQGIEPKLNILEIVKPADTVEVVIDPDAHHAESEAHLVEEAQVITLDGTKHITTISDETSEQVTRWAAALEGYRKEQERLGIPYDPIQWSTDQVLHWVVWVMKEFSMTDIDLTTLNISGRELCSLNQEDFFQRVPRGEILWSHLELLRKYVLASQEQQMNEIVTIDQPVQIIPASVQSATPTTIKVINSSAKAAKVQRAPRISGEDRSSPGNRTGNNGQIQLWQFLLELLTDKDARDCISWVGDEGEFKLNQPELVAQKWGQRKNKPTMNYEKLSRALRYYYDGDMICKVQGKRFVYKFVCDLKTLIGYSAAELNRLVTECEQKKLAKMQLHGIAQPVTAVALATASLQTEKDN
Outline: as §1

ERG = molecular target: T4, ERG (Homo sapiens, UniProt P11308 1-479); settings: protein: recombinant; tags: N-terminal GST; dsDNA, one strand shown
T4 sequence: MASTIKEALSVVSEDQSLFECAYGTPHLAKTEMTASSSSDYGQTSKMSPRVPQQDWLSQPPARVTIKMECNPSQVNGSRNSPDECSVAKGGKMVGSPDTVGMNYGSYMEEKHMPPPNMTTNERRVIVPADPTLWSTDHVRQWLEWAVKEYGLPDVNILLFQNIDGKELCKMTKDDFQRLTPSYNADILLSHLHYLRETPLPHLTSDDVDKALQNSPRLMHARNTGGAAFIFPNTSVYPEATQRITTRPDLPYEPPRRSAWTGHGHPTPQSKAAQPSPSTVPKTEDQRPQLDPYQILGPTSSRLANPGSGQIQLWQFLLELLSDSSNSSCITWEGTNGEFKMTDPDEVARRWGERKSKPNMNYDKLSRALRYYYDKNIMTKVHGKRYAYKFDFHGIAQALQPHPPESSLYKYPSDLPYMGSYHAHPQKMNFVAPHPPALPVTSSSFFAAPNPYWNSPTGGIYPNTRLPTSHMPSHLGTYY
Outline: as §1

ELF1 = ELF1 (Homo sapiens, UniProt P32519 1-619); settings: protein: recombinant; tags: N-terminal GST; dsDNA, one strand shown
Chain of ELF1 (P32519 whole entry): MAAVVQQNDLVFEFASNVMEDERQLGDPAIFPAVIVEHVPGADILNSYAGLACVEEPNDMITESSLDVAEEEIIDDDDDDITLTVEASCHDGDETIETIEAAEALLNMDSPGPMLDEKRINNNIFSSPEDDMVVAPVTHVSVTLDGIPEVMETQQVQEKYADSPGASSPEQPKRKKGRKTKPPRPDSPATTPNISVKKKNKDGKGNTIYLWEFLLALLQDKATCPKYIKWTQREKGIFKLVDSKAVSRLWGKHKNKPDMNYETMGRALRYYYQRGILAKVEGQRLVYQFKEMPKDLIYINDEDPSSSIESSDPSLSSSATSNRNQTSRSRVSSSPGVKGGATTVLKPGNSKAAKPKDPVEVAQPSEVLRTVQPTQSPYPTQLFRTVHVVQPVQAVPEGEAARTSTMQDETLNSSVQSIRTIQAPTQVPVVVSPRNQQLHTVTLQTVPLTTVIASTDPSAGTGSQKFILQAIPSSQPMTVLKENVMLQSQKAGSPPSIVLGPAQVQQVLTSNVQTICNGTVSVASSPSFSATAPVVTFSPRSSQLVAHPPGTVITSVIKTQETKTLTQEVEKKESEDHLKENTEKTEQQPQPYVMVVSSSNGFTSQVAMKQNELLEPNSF
Outline: as §1

EHF = molecular target: T5, EHF (Homo sapiens, UniProt Q9NZC4 1-300); settings: protein: recombinant; tags: N-terminal GST; dsDNA, one strand shown
T5 sequence: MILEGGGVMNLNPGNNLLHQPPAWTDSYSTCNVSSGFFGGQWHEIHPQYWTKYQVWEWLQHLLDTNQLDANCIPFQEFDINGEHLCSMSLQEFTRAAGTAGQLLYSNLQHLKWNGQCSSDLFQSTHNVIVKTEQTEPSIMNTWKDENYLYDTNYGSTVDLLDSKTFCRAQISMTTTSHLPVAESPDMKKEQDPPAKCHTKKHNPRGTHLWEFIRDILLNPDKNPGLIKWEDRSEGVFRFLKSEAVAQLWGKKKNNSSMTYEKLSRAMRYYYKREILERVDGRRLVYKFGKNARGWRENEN
Outline: as §1

SPI1 = SPI1 (Homo sapiens, UniProt P17947 1-270); settings: protein: recombinant; tags: N-terminal GST; dsDNA, one strand shown
Outline: as §1

SPIB = SPIB (Homo sapiens, UniProt Q01892 1-262); settings: protein: recombinant; tags: N-terminal GST; dsDNA, one strand shown
Chain of SPIB (Q01892 whole entry): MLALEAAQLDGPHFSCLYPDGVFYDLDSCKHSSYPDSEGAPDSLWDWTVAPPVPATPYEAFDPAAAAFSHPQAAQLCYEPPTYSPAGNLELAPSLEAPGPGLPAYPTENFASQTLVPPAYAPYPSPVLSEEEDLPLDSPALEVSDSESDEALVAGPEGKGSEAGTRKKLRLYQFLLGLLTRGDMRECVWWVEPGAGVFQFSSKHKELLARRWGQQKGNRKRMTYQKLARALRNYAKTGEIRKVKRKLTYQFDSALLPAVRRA
Outline: as §1

ELK3 = molecular target: T6, ELK3 (Homo sapiens, UniProt P41970 1-407); settings: protein: recombinant; tags: N-terminal GST; dsDNA, one strand shown
T6 sequence: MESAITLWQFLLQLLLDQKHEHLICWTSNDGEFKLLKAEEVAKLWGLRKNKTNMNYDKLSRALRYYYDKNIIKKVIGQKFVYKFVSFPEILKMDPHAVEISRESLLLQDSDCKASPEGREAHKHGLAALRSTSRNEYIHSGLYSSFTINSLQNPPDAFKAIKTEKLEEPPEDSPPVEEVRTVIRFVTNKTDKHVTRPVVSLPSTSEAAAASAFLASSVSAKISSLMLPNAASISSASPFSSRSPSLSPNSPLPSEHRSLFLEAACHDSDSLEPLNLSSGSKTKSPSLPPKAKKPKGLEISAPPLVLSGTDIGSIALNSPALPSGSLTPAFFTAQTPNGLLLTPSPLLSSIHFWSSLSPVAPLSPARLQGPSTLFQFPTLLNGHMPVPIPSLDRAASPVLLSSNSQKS
Outline: as §1

FEV = molecular target: T7, FEV (Homo sapiens, UniProt Q99581 1-238); settings: protein: recombinant; tags: N-terminal GST; dsDNA, one strand shown
T7 sequence: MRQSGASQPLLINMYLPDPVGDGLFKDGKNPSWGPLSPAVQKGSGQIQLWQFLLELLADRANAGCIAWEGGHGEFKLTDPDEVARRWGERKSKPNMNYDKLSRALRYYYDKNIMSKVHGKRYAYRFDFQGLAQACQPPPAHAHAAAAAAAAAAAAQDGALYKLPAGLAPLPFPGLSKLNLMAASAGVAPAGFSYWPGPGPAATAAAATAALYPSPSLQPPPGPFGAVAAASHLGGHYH
Outline: as §1

ETV5 = ETV5 (Homo sapiens, UniProt P41161 1-510); settings: protein: recombinant; tags: N-terminal GST; dsDNA, one strand shown
Chain of ETV5 (P41161 whole entry): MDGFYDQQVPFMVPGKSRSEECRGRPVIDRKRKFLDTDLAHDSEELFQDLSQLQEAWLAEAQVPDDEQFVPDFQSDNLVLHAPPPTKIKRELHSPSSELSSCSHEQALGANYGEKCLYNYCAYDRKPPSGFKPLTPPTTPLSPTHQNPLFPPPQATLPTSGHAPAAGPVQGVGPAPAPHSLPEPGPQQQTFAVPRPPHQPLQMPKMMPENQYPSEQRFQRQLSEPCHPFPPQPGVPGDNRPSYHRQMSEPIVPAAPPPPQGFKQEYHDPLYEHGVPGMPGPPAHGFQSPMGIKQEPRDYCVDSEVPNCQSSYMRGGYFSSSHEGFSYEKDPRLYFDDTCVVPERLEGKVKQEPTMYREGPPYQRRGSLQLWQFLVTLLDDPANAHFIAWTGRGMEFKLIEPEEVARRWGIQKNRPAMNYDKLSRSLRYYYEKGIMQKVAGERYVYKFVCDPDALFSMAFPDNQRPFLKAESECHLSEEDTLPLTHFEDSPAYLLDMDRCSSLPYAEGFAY
Outline: as §1

HSF1 = HSF1 (Homo sapiens, UniProt Q00613 1-529); settings: protein: recombinant; tags: N-terminal GST; chain copies: 3; dsDNA, one strand shown
Chain of HSF1 (Q00613 whole entry): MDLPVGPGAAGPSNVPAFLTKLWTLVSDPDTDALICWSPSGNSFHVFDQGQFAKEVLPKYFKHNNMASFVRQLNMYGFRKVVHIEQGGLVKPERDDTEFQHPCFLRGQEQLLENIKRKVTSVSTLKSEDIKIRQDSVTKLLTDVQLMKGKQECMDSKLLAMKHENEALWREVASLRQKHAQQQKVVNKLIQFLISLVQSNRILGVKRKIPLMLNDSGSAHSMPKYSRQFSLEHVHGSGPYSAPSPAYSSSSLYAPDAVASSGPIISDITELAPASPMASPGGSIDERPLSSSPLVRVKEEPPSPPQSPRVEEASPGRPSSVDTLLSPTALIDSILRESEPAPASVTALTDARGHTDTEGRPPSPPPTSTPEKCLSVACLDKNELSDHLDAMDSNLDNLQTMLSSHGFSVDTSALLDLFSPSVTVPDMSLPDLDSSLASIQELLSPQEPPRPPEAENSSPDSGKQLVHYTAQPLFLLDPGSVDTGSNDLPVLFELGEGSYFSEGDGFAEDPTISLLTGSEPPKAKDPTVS
Outline: as §1

SPIC = molecular target: T8, SPIC (Homo sapiens, UniProt Q8N5J4 1-248); settings: protein: recombinant; tags: N-terminal GST; dsDNA, one strand shown
T8 sequence: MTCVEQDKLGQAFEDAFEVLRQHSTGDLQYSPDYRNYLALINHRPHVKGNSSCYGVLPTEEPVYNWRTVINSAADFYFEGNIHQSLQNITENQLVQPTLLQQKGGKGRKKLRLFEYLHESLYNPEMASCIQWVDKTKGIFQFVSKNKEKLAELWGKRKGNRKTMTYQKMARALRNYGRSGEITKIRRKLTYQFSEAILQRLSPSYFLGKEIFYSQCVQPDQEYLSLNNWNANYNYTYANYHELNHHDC
Outline: as §1

ELF4 = ELF4 (Homo sapiens, UniProt Q99607 1-663); settings: protein: recombinant; tags: N-terminal GST; dsDNA, one strand shown
Chain of ELF4 (Q99607 whole entry): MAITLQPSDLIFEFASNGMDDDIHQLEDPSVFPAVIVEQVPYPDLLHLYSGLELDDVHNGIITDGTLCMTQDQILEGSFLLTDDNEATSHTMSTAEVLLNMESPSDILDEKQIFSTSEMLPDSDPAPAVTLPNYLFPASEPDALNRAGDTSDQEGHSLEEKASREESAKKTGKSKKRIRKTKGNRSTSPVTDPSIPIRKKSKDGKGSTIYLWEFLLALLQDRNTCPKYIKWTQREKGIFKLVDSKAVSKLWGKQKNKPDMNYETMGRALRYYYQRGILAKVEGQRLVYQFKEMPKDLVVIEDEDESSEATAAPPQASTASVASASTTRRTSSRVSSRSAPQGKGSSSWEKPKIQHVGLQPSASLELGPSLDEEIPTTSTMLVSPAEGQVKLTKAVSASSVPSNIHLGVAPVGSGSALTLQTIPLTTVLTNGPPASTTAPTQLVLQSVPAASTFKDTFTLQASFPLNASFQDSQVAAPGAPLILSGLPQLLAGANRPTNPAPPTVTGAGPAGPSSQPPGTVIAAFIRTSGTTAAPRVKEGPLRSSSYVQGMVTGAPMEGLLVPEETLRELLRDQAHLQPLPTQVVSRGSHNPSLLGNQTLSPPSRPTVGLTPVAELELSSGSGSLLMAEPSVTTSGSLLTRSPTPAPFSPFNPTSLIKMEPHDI
Outline: as §1

ELK4 = molecular target: T9, ELK4 (Homo sapiens, UniProt P28324-2 1-405); settings: protein: recombinant; tags: N-terminal GST; dsDNA, one strand shown
T9 sequence: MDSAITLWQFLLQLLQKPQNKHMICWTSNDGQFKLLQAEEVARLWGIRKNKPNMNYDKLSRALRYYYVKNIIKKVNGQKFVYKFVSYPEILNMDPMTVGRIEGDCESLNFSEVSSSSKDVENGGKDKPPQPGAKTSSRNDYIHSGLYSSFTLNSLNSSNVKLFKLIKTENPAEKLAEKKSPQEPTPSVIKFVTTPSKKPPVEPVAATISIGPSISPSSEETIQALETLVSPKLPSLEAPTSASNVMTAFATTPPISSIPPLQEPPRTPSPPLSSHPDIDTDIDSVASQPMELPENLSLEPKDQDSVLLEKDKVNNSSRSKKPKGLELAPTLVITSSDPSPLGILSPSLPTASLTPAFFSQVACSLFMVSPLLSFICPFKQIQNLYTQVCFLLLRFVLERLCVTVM
Outline: as §1

ETV2 = molecular target: T10, ETV2 (Homo sapiens, UniProt O00321 1-342); settings: protein: recombinant; tags: N-terminal GST; dsDNA, one strand shown
T10 sequence: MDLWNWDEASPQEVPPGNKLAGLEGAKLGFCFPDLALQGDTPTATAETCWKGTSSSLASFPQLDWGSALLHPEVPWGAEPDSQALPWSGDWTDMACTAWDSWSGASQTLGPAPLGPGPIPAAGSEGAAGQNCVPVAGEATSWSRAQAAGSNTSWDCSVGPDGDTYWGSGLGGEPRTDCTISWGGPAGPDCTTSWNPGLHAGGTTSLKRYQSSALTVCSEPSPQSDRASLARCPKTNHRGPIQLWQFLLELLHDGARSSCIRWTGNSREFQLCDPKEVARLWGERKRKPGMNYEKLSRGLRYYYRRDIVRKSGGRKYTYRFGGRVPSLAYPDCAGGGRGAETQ
Outline: as §1

ELF3 = molecular target: T11, ELF3 (Homo sapiens, UniProt P78545 1-371); settings: protein: recombinant; tags: N-terminal GST; dsDNA, one strand shown
T11 sequence: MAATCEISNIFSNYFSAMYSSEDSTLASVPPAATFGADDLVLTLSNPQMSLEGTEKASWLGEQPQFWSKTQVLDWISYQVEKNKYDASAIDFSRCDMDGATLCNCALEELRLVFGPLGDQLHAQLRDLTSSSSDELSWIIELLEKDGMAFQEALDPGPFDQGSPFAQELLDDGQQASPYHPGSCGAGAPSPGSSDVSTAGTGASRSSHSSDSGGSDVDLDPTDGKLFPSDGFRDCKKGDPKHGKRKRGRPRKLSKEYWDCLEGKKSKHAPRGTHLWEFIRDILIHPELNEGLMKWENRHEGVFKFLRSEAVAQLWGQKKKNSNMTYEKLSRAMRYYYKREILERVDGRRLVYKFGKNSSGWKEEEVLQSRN
Outline: as §1

CRX = CRX (Homo sapiens, UniProt O43186 1-299); settings: protein: recombinant; tags: N-terminal GST; dsDNA, one strand shown
Chain of CRX (O43186 whole entry): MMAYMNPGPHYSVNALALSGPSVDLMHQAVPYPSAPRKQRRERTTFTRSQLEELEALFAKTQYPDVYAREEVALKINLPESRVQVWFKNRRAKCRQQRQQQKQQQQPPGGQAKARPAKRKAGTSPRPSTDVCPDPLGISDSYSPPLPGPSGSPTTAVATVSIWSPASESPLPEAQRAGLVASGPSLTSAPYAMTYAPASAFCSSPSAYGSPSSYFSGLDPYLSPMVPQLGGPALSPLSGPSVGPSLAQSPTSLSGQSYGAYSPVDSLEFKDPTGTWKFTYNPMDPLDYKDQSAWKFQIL
Outline: as §1

ETV1 = ETV1 (Homo sapiens, UniProt P50549 1-477); settings: protein: recombinant; tags: N-terminal GST; dsDNA, one strand shown
Chain of ETV1 (P50549 whole entry): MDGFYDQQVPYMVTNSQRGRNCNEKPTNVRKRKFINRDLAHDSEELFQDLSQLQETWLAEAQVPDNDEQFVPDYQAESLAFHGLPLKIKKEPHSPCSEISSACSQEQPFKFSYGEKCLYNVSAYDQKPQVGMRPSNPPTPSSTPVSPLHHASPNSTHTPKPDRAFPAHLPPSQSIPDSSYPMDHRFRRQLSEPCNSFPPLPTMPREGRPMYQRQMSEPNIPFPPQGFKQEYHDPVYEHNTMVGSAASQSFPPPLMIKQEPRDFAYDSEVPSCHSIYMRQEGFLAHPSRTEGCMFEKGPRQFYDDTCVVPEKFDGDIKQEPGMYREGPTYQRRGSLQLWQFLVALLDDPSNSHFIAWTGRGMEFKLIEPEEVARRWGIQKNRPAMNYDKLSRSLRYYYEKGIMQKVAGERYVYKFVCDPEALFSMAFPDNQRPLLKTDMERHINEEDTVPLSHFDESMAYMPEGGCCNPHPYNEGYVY
Outline: as §1

## TTCAAC
FLI1
  binding signal: 1.3 fold enrichment (6-mer frequency, TF over GST control)
ELK1
  binding signal: 1.31 fold enrichment (6-mer frequency, TF over GST control)
GABPA
  binding signal: 1.24 fold enrichment (6-mer frequency, TF over GST control)
ERG
  binding signal: 1.26 fold enrichment (6-mer frequency, TF over GST control)
ELF1
  binding signal: 1.33 fold enrichment (6-mer frequency, TF over GST control)
EHF
  binding signal: 1.32 fold enrichment (6-mer frequency, TF over GST control)
SPI1
  binding signal: 1.28 fold enrichment (6-mer frequency, TF over GST control)
SPIB
  binding signal: 1.38 fold enrichment (6-mer frequency, TF over GST control)
ELK3
  binding signal: 1.29 fold enrichment (6-mer frequency, TF over GST control)
FEV
  binding signal: 1.29 fold enrichment (6-mer frequency, TF over GST control)
ETV5
  binding signal: 1.29 fold enrichment (6-mer frequency, TF over GST control)
HSF1
  binding signal: 1.14 fold enrichment (6-mer frequency, TF over GST control)
SPIC
  binding signal: 1.24 fold enrichment (6-mer frequency, TF over GST control)
ELF4
  binding signal: 1.28 fold enrichment (6-mer frequency, TF over GST control)
ELK4
  binding signal: 1.33 fold enrichment (6-mer frequency, TF over GST control)
ETV2
  binding signal: 1.31 fold enrichment (6-mer frequency, TF over GST control)
ELF3
  binding signal: 1.38 fold enrichment (6-mer frequency, TF over GST control)
CRX
  binding signal: 1.15 fold enrichment (6-mer frequency, TF over GST control)
ETV1
  binding signal: 1.35 fold enrichment (6-mer frequency, TF over GST control)
